Source: PubChem BioAssay (NCATS)
Inconclusive results are not listed. Activity calls are given as the source filed them. Unless noted, the rule behind the calls is not given here.

Columns and labels:
[1] = qHTS profiling of the MIPE4 collection as inhibitors of Plasmodium falciparum (3D7) proliferation (AID 743344);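 note: scaled between DMSO vehicle wells and 0.29 µM artemisinin as full inhibition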; settings: P. falciparum 3D7 in erythrocytes, SYBR Green DNA fluorescence, 72 h; at 28.5 µM unless noted
Outline: (§1)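 Erythrocytes infected with P. falciparum (0.3% parasitemia, 2.5% hematocrit) incubated with compounds 72 h at 37 C, 5% CO2. Lysis with saponin/Triton buffer containing SYBR Green I, overnight at room temperature in the dark; DNA fluorescence (485/535 nm) normalised to 0.29 uM artemisinin and DMSO.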

[2] = qHTS profiling of the MIPE4 collection as inhibitors of Plasmodium falciparum (DD2) proliferation (AID 743345); settings: P. falciparum Dd2 in erythrocytes, SYBR Green DNA, 72 h; at 28.5 µM unless noted
Outline: as §1

[3] = qHTS profiling of the MIPE4 collection as inhibitors of Plasmodium falciparum (DD2) proliferation (Rep 2) (AID 743346); settings: P. falciparum Dd2 in erythrocytes, SYBR Green DNA, 72 h; at 28.5 µM unless noted
Outline: as §1

[4] = qHTS profiling of the MIPE4 collection as inhibitors of Plasmodium falciparum (HB3) proliferation (AID 743347);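 note: plate controls were DMSO vehicle wells for no effect and artemisinin wells for full effect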; settings: P. falciparum HB3 in erythrocytes, SYBR Green DNA, 72 h; at 28.5 µM unless noted
Outline: as §1

[5] = High-throughput drug toxicity screening in the BPDCN cell line Gen2.2 (AID 1224824); settings: Gen2.2 BPDCN cells; at 45.8 µM (top of the series) unless noted
Outline: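 Readout is ATP luminescence from Gen2.2 cells after two days of drug exposure in serum-containing medium at 37 °C. Values express percent activity, with vehicle defining full signal and 9.2 uM bortezomib defining zero.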

[6] = High-throughput drug toxicity screening in the BPDCN cell line Cal-1 (AID 1224825); settings: Cal-1 BPDCN cell viability, qHTS; at 45.8 µM (top of the series) unless noted
Outline: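 Cal-1 cells, 500 per well in phenol-red-free RPMI with 10% FBS, exposed to compounds for 48 hours at 37C, 5% CO2. Viability read by CellTiter-Glo luminescence; percent activity normalized to DMSO (100%) and 9.2 uM bortezomib final (0%).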

[7] = qHTS assay for measurement of the activity of small molecule inhibitors on Zika virus induced Caspase-3 activity in human iPSC derived neural progenitor cells (hNPCs) (AID 1224857; active = well fitted curve in the direction sought with a large enough effect; an effect the other way counts as inactive or inconclusive; note: % of control where 0% means no effect; nearly all actives have a fitted effect of over 65% in size)
Outline: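 hNPCs seeded 350 cells/well, cultured 16–20 h; compounds added 1 h before ZIKV (2 FFU/cell), 37 C 6 h. Caspase-Glo 3/7 luminescence after 30 min RT; % inhibition from induction scaled to uninfected (0%) and infected (100%) wells.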

[8] = qHTS Screen of the MIPE 4.0 Collection Against Ewings Sarcoma (RDES) (AID 1259252; active = well fitted curve in the direction sought with a large enough effect; an effect the other way counts as inactive or inconclusive; note: nearly all actives have a fitted effect of over 35% in size; note: potency is the fitted concentration of half-maximal effect)
Outline: (§2)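 Viability screen: 48 h incubation at 37C, 95% humidity, 5% CO2 with serially titrated compound, followed by CellTiter-Glo readout.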

[9] = qHTS Screen of the MIPE 4.0 Collection Against Ewings Sarcoma (TC32) (AID 1259256; active = well fitted curve in the direction sought with a large enough effect; an effect the other way counts as inactive or inconclusive; note: nearly all actives have a fitted effect of over 45% in size; note: potency is the fitted concentration of half-maximal effect)
Outline: as §2

[10] = qHTS assay to identify small molecule inhibitors of chordoma cells - UCH-2 (AID 1259356; active = well fitted curve in the direction sought with a large enough effect; an effect the other way counts as inactive or inconclusive; note: % is set by controls: 0 for no effect and ±100 for the full control effect)
[11] = qHTS profiling for inhibitors of Plasmodium falciparum (HB3) proliferation (AID 743324; active = well fitted curve in the direction sought with a large enough effect; an effect the other way counts as inactive or inconclusive;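 note: 100% = DMSO vehicle wells and 0% = artemisinin-treated control wells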); settings: Plasmodium falciparum HB3 blood-stage proliferation; at 28.7 µM (top of the series) unless noted
Outline: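 P. falciparum HB3 grown in erythrocytes (0.3% parasitemia, 2.5% hematocrit final) with compound for 72 h at 37 C, 5% CO2. Parasite DNA detected by SYBR Green after saponin/triton lysis overnight; normalized to 0.29 uM artemisinin and DMSO.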

[12] = Identifying Small Molecule Inhibitors of Pancreatic Cancer Stem Cells (A2780, Spheroid) (AID 1259357; active = well fitted curve in the direction sought with a large enough effect; an effect the other way counts as inactive or inconclusive;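 note: compound exposure lasted 48 h before the ATP luminescence read; 100% = DMSO treated cells and 0% = wells without cells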); settings: Potency: A2780 spheroid viability
Outline: (§3)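 Pre-formed 14-day tumor spheroids or adherent cells dosed and incubated 48 h, 37C, 5% CO2. Viability assessed by CellTiter-Glo.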

[13] = Identifying Small Molecule Inhibitors of Pancreatic Cancer Stem Cells (SN12C, Adherent) (AID 1259358; active = well fitted curve in the direction sought with a large enough effect; an effect the other way counts as inactive or inconclusive;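 note: cell survival measured after 48 h of compound exposure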; note: potency is the fitted concentration of half-maximal effect)
Outline: (§4)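 Monolayer and spheroid cultures are compared. Spheroids form over 14 days in stem cell medium on hydrogel-coated low-attachment plates, then are exposed to compound for 48 h before CellTiter-Glo luminescence.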

[14] = Identifying Small Molecule Inhibitors of Pancreatic Cancer Stem Cells (SN12C, Spheroid) (AID 1259360; active = well fitted curve in the direction sought with a large enough effect; an effect the other way counts as inactive or inconclusive;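 note: 100% = DMSO-treated cells and 0% = wells without cells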); settings: Potency: SN12C spheroid viability
Outline: as §3

[15] = Identifying Small Molecule Inhibitors of Pancreatic Cancer Stem Cells (A278, Adherent) (AID 1259361; active = well fitted curve in the direction sought with a large enough effect; an effect the other way counts as inactive or inconclusive;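 note: viability read after 48 h compound exposure; 100% = DMSO-treated cells and 0% = cell-free media-only wells; nearly all actives have a fitted effect of over 35% in size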)
Outline: as §4

[16] = qHTS Screen of the MIPE 4.0 Collection Against Ewings Sarcoma (TC71) (AID 1259253; active = well fitted curve in the direction sought with a large enough effect; an effect the other way counts as inactive or inconclusive; note: potency is the fitted concentration of half-maximal effect; nearly all actives have a fitted effect of over 40% in size)
Outline: as §2

[17] = qHTS Screen of the MIPE 4.0 Collection Against Ewings Sarcoma (EW8) (AID 1259255; active = well fitted curve in the direction sought with a large enough effect; an effect the other way counts as inactive or inconclusive; note: nearly all actives have a fitted effect of over 35% in size; note: potency is the fitted concentration of half-maximal effect;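 for viability: 100% = DMSO-treated cells and 0% = medium-only wells without cells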)
Outline: as §2

[18] = P-glycoprotein substrates identified in KB-3-1 adenocarcinoma cell line, qHTS therapeutic library screen (AID 1346986; active = well fitted curve in the direction sought with a large enough effect; an effect the other way counts as inactive or inconclusive; note: nearly all actives have a fitted effect of over 60% in size)
Outline: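 Compounds were tested in dose-response against KB-3-1 and KB-8-5-11 cells at 37 degree C for 72 h, and viability was measured by luminescence. AC50 values came from curve fitting with class-based activity calls.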

Compound	parasite growth, % of DMSO control [1] [%]	parasite growth remaining, % of DMSO control (lower = more inhibition) [2] [%]	parasite growth, % of control (lower = inhibition) [3] [%]	growth, % of control [4] [%]	cell viability, % of control (lower = more cytotoxic) [5] [%]	viability (% of control) [6] [%]	Potency [7]	Potency [8]	Potency [9]	outcome [10]	remaining proliferation (% of control), lower = more inhibition [11] [%]	Potency [12]	Potency [13]	Potency [14]	IC50 (viability decrease) [15]	Potency [16]	Potency [17]	Potency [18]
N#CC(c1ccc(Cl)cc1)c1c(Cl)cc(-n2ncc(=O)[nH]c2=O)cc1Cl (stereo not drawn)	19.5	10.7	10.2	7.09	69.2	12.7	inactive	26.4 µM (active)	inactive	inactive								
CCCCOCCOc1nc(-c2ccc(C(=O)O)c(F)c2)sc1C	81.5	98.4		85	594	73.8	inactive	20.9 µM (active)			57	inactive	inactive	inactive	inactive			
Cc1cccc(Nc2nc(N[C@@H]3CCCC[C@H]3N)ncc2C(N)=O)c1	5.2	10.2	7.28	2.45	2.09	2.41	inactive	16.6 µM (active)			0.632	inactive	18.7 µM (active)	inactive		18.7 µM (active)		
Cc1cnc(Nc2cccc(CN3CCOCC3)c2)nc1Nc1cccc(S(=O)(=O)NC(C)(C)C)c1	4.05	8.36	17.3	7.02	14	3.36	inactive		1.87 µM (active)							2.35 µM (active)	2.64 µM (active)	
CN1C(=O)C[C@H](C(=O)N[C@@H](Cc2cnc[nH]2)C(=O)N2CCC[C@@H]2C(N)=O)NC1=O		33.3			61	29.3	inactive	20.9 µM (active)								20.9 µM (active)		inactive
NC1(C(=O)N[C@@H](CCO)c2ccc(Cl)cc2)CCN(c2ncnc3[nH]ccc23)CC1	32.2	85.9	24.5	97.9	6.91	27.4	inactive	3.72 µM (active)	16.6 µM (active)							16.6 µM (active)		
OC[C@H]1O[C@@H](OCCc2ccc(O)cc2)[C@H](O)[C@@H](O)[C@H]1O	97.9	103		104	106	96.6	inactive	23.5 µM (active)										
COc1nc(C)cnc1NS(=O)(=O)c1cccnc1-c1ccc(-c2nnco2)cc1	100	100	74.5	100	379	142	inactive	inactive	inactive		91.9		inactive	inactive	inactive		inactive	inactive
O=C(Nc1ccccc1)Nc1ccc(-c2ccc(C(=O)[C@H]3CCC[C@H]3C(=O)O)cc2)cc1	29	78.7	32	51.7	28.8	107	inactive	14.8 µM (active)	18.7 µM (active)									
